Bioassay records (PubChem BioAssay)
PglD inh = blocks C. jejuni PglD acetyltransferase activity. purified PglD enzyme, DTNB colorimetric CoA detection. inhibition, % at 12.5 µM. 360,000 compounds, 0.098% hits. AID 602405; in the data active = inhibition above about 16%, passing the limit was not always enough
C2C12 statin = suppressors of simvastatin-induced myotoxicity in C2C12 myotubes; ATP luminescence, 48 h; scaled: DMSO 0, geranylgeraniol control 100; rescue of ATP level, % at 7.49 µM; 330,000 compounds, 0.78% hits;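 active = mean ATP rescue above about 67%, or every replicate alone reaching that limit, limit read from the data, passing the limit was not always enough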;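 also: myotubes were challenged with 10 µM simvastatin during compound exposure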
F508del corr = correctors of CFTR F508del function in bronchial epithelial cells | 350,000 compounds, 0.36% hits | CFBE cells, YFP halide quenching; stimulated with forskolin plus potentiator P3; % fluorescence drop versus neutral controls | activity (quench increase), % at 7.58 µM;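 active = mean added fluorescence quench of at least 8% versus neutral control, with both replicates also reaching 8%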;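 also: cells transiently co-express mutant CFTR-F508del with the halide-sensitive YFP; corrector assay measuring rescue of mutant channel to the surface after 24 h compound exposure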
ARNT-TACC3 inh = ARNT/TACC3 interaction disruption | AlphaScreen His-ARNT PAS-B/GST-TACC3 binding, luminescence; TACC3 fragment carries E629A point mutation | inhibition, % at 9.99 µM | 390,000 compounds, 0.66% hits | AID 623870;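 active = mean inhibition of replicates at least 50% and at least half of replicates each reaching 50%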;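 also: 0% = complete ARNT plus TACC3 wells and 100% = ARNT alone without TACC3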
* hit, by the source's call. In the library only some 1.4% were active in any assay of this set; here they are far more common.

For CCOCCOC(=O)COC(=O)c1ccccc1NC(=O)c1ccccc1 the results were F508del corr 11*.
O=C(N=Nc1c(O)[nH]c2ccc(Br)cc12)c1ccco1 was read as PglD inh -6, C2C12 statin 0 and F508del corr 1.
`O=C(CC1CC1)Nc1ccc2c(c1)[C@@H]1C[C@H](CC(=O)N3CCc4ccccc4C3)O[C@H](CO)[C@@H]1O2` gave PglD inh 0, C2C12 statin 4, F508del corr 0 and ARNT-TACC3 inh -2.
Screening Cn1c(CCN2CCCCC2)nc2cc(NC(=O)Nc3ccccc3)ccc21 returned PglD inh -1, C2C12 statin 116* and ARNT-TACC3 inh -1.
Screening COc1cc(/C=C/C(=O)OCC(=O)Nc2cc(S(=O)(=O)N3CCOCC3)ccc2Cl)cc(OC)c1OC returned PglD inh 0, C2C12 statin 109*, F508del corr -1 and ARNT-TACC3 inh -4.
CCCCNc1cc(C(=O)O)cc(S(N)(=O)=O)c1Oc1ccccc1 was read as PglD inh 4, C2C12 statin 8, F508del corr 8.6* and ARNT-TACC3 inh -39.
Oc1cccc(/C=N/NC(=S)Nc2cccnc2)c1O was read as ARNT-TACC3 inh 66*.
Screening FC(F)(F)c1nc2ccccc2n1CCNc1nc(CN2CCCCC2)cs1 returned PglD inh -3, C2C12 statin 63 and F508del corr 1.
For COc1cccc(S(=O)(=O)N(C)C[C@@H]2OCc3ccccc3-c3c(n(C)c4ccccc34)C(=O)N([C@@H](C)CO)C[C@H]2C)c1 the results were F508del corr -2.
Screening Cc1cc(C)n(-c2nnc(C)c(=O)[nH]2)n1 returned PglD inh -2, C2C12 statin 0 and ARNT-TACC3 inh 60*.
C[C@@H]1CN([C@@H](C)CO)C(=O)c2cc(-c3ccncc3)cnc2O[C@H]1CN(C)C(=O)NC1CCCC1 was read as PglD inh 7, C2C12 statin -2, F508del corr -2 and ARNT-TACC3 inh 4.
Screening O=C(CSc1nnnn1-c1cccc2c1CCCC2)N1CCCCC1 returned PglD inh 2, C2C12 statin 105* and ARNT-TACC3 inh 6.
Screening Cc1nc(Cl)cc(N/N=C/c2ccc(O)cc2O)n1 returned PglD inh 4, C2C12 statin 2, F508del corr 6 and ARNT-TACC3 inh 27*.
Screening COc1ccc2c3c(n(C)c2c1)[C@@H](CO)N(C(=O)c1cccnc1)CC31CN(C)C1 returned F508del corr -3.
`C[C@@H]1CN([C@H](C)CO)C(=O)Cc2cc(NC(=O)c3ccncc3)ccc2O[C@@H]1CN(C)Cc1ccc(Cl)c(Cl)c1` gave PglD inh -2, C2C12 statin 70* and F508del corr 2.
`COc1cnc(-c2ccccn2)nc1Oc1cccc(C(F)(F)F)c1` gave F508del corr -1.
C=C(C)Cn1c(CCCNC(=O)C(C)(C)C)nc2ccccc21 was read as PglD inh 0, C2C12 statin 154* and ARNT-TACC3 inh 0.
Screening Cc1ccc(S(=O)(=O)Nc2ccc3c(c2)CC(=O)N([C@@H](C)CO)C[C@H](C)[C@@H](CN(C)Cc2ccc(Cl)c(Cl)c2)O3)cc1 returned PglD inh 1, C2C12 statin 72*, F508del corr 4 and ARNT-TACC3 inh -4.
Screening Cc1cc(C)n(CCCC(=O)O)n1 returned PglD inh 2, C2C12 statin 5, F508del corr 0 and ARNT-TACC3 inh 2.
For Fc1ccccc1OCCCn1ccnc1 the results were PglD inh -8, C2C12 statin -2, F508del corr 1 and ARNT-TACC3 inh -2.
`CCOC(=O)[C@H]1[C@H]2COc3ccc(C)cc3[C@@H]2N2C(=O)c3ccc(Cl)cc3NC(=O)[C@@]12C` gave PglD inh -6, C2C12 statin 6, F508del corr 2 and ARNT-TACC3 inh -2.
COc1ccc(NC(=O)Nc2ccc3c(c2)CC(=O)N([C@H](C)CO)C[C@@H](C)[C@@H](CN(C)S(C)(=O)=O)O3)cc1 was read as PglD inh -4, C2C12 statin -20, F508del corr 1 and ARNT-TACC3 inh -5.
`COc1cc(CNCCN2CCOCC2)ccc1OCc1ccc(Cl)cc1Cl` gave PglD inh 1, C2C12 statin -45 and ARNT-TACC3 inh 1.
`COc1ccc(-c2noc(-c3ccccc3C(=O)Nc3cccnc3)n2)cc1OC` gave PglD inh -4, C2C12 statin 2 and ARNT-TACC3 inh 5.
`Cc1ccc(-c2csc(Nc3ccccn3)n2)cc1` gave PglD inh 2, C2C12 statin -9, F508del corr 8.7* and ARNT-TACC3 inh 1.
For C/C=C/c1ccc2c(c1)O[C@H](CN(C)C(=O)C1CCCCC1)[C@@H](C)CN([C@H](C)CO)S2(=O)=O the results were PglD inh 0, C2C12 statin -2, F508del corr -2 and ARNT-TACC3 inh 11.
`COc1ccccc1Nc1nc(NCCCCO)nc(N2CCCC2)n1` gave PglD inh 4, C2C12 statin -11, F508del corr -3 and ARNT-TACC3 inh 2.
Screening CC1CN(C(=O)N[C@@H](Cc2ccccc2)C(=O)O)CC(C)O1 (some centres not stated) returned PglD inh 3, C2C12 statin 86* and ARNT-TACC3 inh -11.
Screening O=c1[nH]c(Nc2ccccc2)cc2cc(Br)ccc12 returned PglD inh -7, C2C12 statin 28, F508del corr -1 and ARNT-TACC3 inh 35.
Screening CNC[C@H]1Oc2c(NC(=O)Nc3ccc4c(c3)OCO4)cccc2C(=O)N([C@@H](C)CO)C[C@H]1C returned PglD inh -6, C2C12 statin -60, F508del corr 1 and ARNT-TACC3 inh 3.
For C#CCSc1nc(=O)c2cccnc2n1-c1ccc(C)cc1 the results were PglD inh 0, C2C12 statin 132*, F508del corr 0 and ARNT-TACC3 inh 2.
`Cc1nc2ccccn2c1-c1nnco1` gave PglD inh -3, C2C12 statin 72* and ARNT-TACC3 inh 3.
For Nc1ccc(Br)c2cccnc12 the results were F508del corr 1 and ARNT-TACC3 inh 49*.
CO[C@H]1CN(C)C(=O)c2ccc(NS(=O)(=O)c3cn(C)cn3)cc2OC[C@@H](C)N(CC2CC2)C[C@@H]1C was read as PglD inh -2, C2C12 statin -4, F508del corr -3 and ARNT-TACC3 inh -10.
Screening C[C@H](CO)N1C[C@H](C)[C@@H](CN(C)C(=O)NC2CCCC2)Oc2cc(C#Cc3ccc(F)cc3)ccc2S1(=O)=O returned PglD inh 0, C2C12 statin 22, F508del corr 0 and ARNT-TACC3 inh -2.
Screening O=C(Sc1cccc2cccnc12)c1ccccc1Br returned PglD inh -1, C2C12 statin 36, F508del corr 2 and ARNT-TACC3 inh 75*.
`Cc1c(C2Nc3ccccc3C2C)[nH]c2ccccc12` (configuration not stated) gave F508del corr 10*.
